Reference: PubChem BioAssay (Tox21)
A number with no mark means an inactive call. Records with an inconclusive call do not appear. Entries that show only a call come without a potency. Calls of active or inactive are those of the source. Calls follow the shape of the dose curve; as a rule, active = well fitted curve in the direction sought with a large enough effect in the repeat runs; inconclusive = weak or mixed curves; inactive = no such curve, though single readings can be large; an effect the other way counts as inactive or inconclusive.

What was measured:
[1] = A CellTox Green Cytotoxicity Assay to monitor cytotoxicity in HEK293 cells - 40 hour (AID 1224871); also: nearly all actives have a fitted effect of over 45% in size
Method in brief: (§1)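 Seeding of HEK293 cells together with cytotoxicity dye preceded a 5 h incubation at 37 C/5% CO2. Test compounds in DMSO were then added and fluorescence monitored across 40 h.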

[2] = qHTS RealTime-Glo MT Cell Viability Assay in HEK293 cells - 16 hour (AID 1224872); also: top concentration of the series differs between compounds; nearly all actives have a fitted effect of over 50% in size
Method in brief: (§2)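 Cells + reagent dispensed (600 cells/well, HEK293) → 5 h at 37 C/5% CO2 → 23 nL compound in DMSO pinned → 40 h at 37 C → luminescence read at 0, 8, 16, 24, 32, 40 h.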

[3] = qHTS RealTime-Glo MT Cell Viability Assay in HepG2 cells - 8 hour (AID 1224873); also: nearly all actives have a fitted effect of over 55% in size
Method in brief: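 HepG2 cells mixed with RealTime-Glo MT reagents (NanoLuc plus cell-permeant prosubstrate) were seeded at 600 cells/well, incubated 5 h at 37 C/5% CO2, then pinned with compounds in DMSO; nonlytic luminescence tracked viability during 40 h treatment.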

[4] = qHTS RealTime-Glo MT Cell Viability Assay in HEK293 cells - 40 hour (AID 1224874); conditions: RealTime-Glo luminescence; max response: hits give low values; also: nearly all actives have a fitted effect of over 50% in size
Method in brief: (§3)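 Tox21 screen in HEK293 using RealTime-Glo MT chemistry, with cells and reagent co-dispensed. Luminescence proportional to viable cell number was captured at intervals during 40 h compound exposure at 37 C.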

[5] = A CellTox Green Cytotoxicity Assay to monitor cytotoxicity in HEK293 cells - 24 hour (AID 1224875); also: series mostly up to about 77 µM; nearly all actives have a fitted effect of over 45% in size
Method in brief: as §1

[6] = A CellTox Green Cytotoxicity Assay to monitor cytotoxicity in HepG2 cells - 16 hour (AID 1224876); also: nearly all actives have a fitted effect of over 45% in size
Method in brief: (§4)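 Nonlytic assay: viable cells exclude the dye, so fluorescence scales with cell death. HepG2 at 600 cells/well, compounds added after 5 h, signal read across 40 h.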

[7] = qHTS RealTime-Glo MT Cell Viability Assay in HepG2 cells - 32 hour (AID 1224877); also: nearly all actives have a fitted effect of over 55% in size
Method in brief: (§5)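 Real-time, nonlytic viability: 600 HepG2 cells/well mixed with NanoLuc enzyme plus prosubstrate; 5 h settle, compound (DMSO) added by pintool; luminescence monitored over 40 h at 37 C.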

[8] = A CellTox Green Cytotoxicity Assay to monitor cytotoxicity in HepG2 cells - 24 hour (AID 1224878); also: nearly all actives have a fitted effect of over 45% in size
Method in brief: as §4

[9] = A CellTox Green Cytotoxicity Assay to monitor cytotoxicity in HepG2 cells - 40 hour (AID 1224879); also: nearly all actives have a fitted effect of over 40% in size
Method in brief: as §4

[10] = qHTS RealTime-Glo MT Cell Viability Assay in HEK293 cells - 0 hour (AID 1224880); also: nearly all actives have a fitted effect of over 45% in size; also: potency is read from the fitted curve at half-maximal effect
Method in brief: as §3

[11] = A CellTox Green Cytotoxicity Assay to monitor cytotoxicity in HEK293 cells - 32 hour (AID 1224881); also: nearly all actives have a fitted effect of over 40% in size
Method in brief: as §1

[12] = A CellTox Green Cytotoxicity Assay to monitor cytotoxicity in HepG2 cells - 0 hour (AID 1224882); also: nearly all actives have a fitted effect of over 35% in size
Method in brief: as §4

[13] = A CellTox Green Cytotoxicity Assay to monitor cytotoxicity in HepG2 cells - 32 hour (AID 1224883); also: nearly all actives have a fitted effect of over 50% in size
Method in brief: as §4

[14] = A CellTox Green Cytotoxicity Assay to monitor cytotoxicity in HEK293 cells - 8 hour (AID 1224884); also: nearly all actives have a fitted effect of over 35% in size
Method in brief: as §1

[15] = qHTS RealTime-Glo MT Cell Viability Assay in HepG2 cells - 16 hour (AID 1224885); also: nearly all actives have a fitted effect of over 50% in size
Method in brief: as §5

[16] = qHTS RealTime-Glo MT Cell Viability Assay in HEK293 cells - 24 hour (AID 1224886)
Method in brief: as §2

[17] = qHTS RealTime-Glo MT Cell Viability Assay in HEK293 cells - 8 hour (AID 1224887)
Method in brief: as §3

[18] = A CellTox Green Cytotoxicity Assay to monitor cytotoxicity in HEK293 cells - 16 hour (AID 1224888); also: nearly all actives have a fitted effect of over 35% in size
Method in brief: as §1

[19] = qHTS RealTime-Glo MT Cell Viability Assay in HepG2 cells - 0 hour (AID 1224889); also: nearly all actives have a fitted effect of over 50% in size; also: potency is read from the fitted curve at half-maximal effect
Method in brief: as §5

[20] = A CellTox Green Cytotoxicity Assay to monitor cytotoxicity in HepG2 cells - 8 hour (AID 1224890); also: nearly all actives have a fitted effect of over 45% in size
Method in brief: as §4

Cn1c(N)c(N=O)c(=O)n(C)c1=O
Potency [1]: inactive | Potency [2]: inactive | Potency [3]: inactive | max response [4]: 4.01% | Potency [5]: inactive | Potency [6]: inactive | Potency [7]: inactive | Potency [8]: inactive | Potency [9]: inactive | Potency [10]: inactive | Potency [11]: inactive | Potency [12]: inactive | Potency [13]: inactive | Potency [14]: inactive | Potency [15]: inactive | Potency [16]: inactive | Potency [17]: inactive | Potency [18]: inactive | Potency [19]: inactive | Potency [20]: inactive

FC(F)OC(Cl)C(F)(F)F (stereo unspecified)
Potency [1]: inactive | Potency [2]: inactive | Potency [3]: inactive | max response [4]: 5.59% | Potency [5]: inactive | Potency [6]: inactive | Potency [7]: inactive | Potency [8]: inactive | Potency [9]: inactive | Potency [10]: inactive | Potency [11]: inactive | Potency [12]: inactive | Potency [13]: inactive | Potency [14]: inactive | Potency [15]: inactive | Potency [16]: inactive | Potency [17]: inactive | Potency [18]: inactive | Potency [19]: inactive | Potency [20]: inactive

COc1nc(N)nc2c1ncn2[C@@H]1O[C@H](CO)[C@@H](O)[C@@H]1O
Potency [1]: inactive | Potency [2]: inactive | Potency [3]: inactive | max response [4]: 14.1% | Potency [5]: inactive | Potency [6]: inactive | Potency [7]: inactive | Potency [8]: inactive | Potency [9]: inactive | Potency [10]: inactive | Potency [11]: inactive | Potency [12]: inactive | Potency [13]: inactive | Potency [14]: inactive | Potency [15]: inactive | Potency [16]: inactive | Potency [17]: inactive | Potency [18]: inactive | Potency [19]: inactive | Potency [20]: inactive

CCOC(=O)c1cccc(N)c1
Potency [1]: inactive | Potency [2]: inactive | Potency [3]: inactive | max response [4]: 3.26% | Potency [5]: inactive | Potency [6]: inactive | Potency [7]: inactive | Potency [8]: inactive | Potency [9]: inactive | Potency [10]: inactive | Potency [11]: inactive | Potency [12]: inactive | Potency [13]: inactive | Potency [14]: inactive | Potency [16]: inactive | Potency [17]: inactive | Potency [18]: inactive | Potency [19]: inactive | Potency [20]: inactive

CCCC(=O)O[C@]1(C(=O)CO)CC[C@H]2[C@@H]3CCC4=CC(=O)CC[C@]4(C)[C@H]3[C@@H](O)C[C@@]21C
Potency [1]: inactive | Potency [2]: inactive | Potency [3]: inactive | max response [4]: 0.181% | Potency [5]: inactive | Potency [6]: inactive | Potency [7]: inactive | Potency [8]: inactive | Potency [9]: inactive | Potency [10]: 10.7 µM (active) | Potency [11]: inactive | Potency [12]: inactive | Potency [13]: inactive | Potency [14]: inactive | Potency [15]: inactive | Potency [16]: inactive | Potency [17]: inactive | Potency [18]: inactive | Potency [19]: 2.13 µM (active) | Potency [20]: inactive

CCCCCCOC(=O)CCCCC(=O)OCCCCCC
Potency [1]: inactive | Potency [2]: inactive | Potency [3]: inactive | max response [4]: 7.23% | Potency [5]: inactive | Potency [6]: inactive | Potency [7]: inactive | Potency [8]: inactive | Potency [9]: inactive | Potency [10]: inactive | Potency [11]: inactive | Potency [12]: inactive | Potency [13]: inactive | Potency [14]: inactive | Potency [15]: inactive | Potency [16]: inactive | Potency [17]: inactive | Potency [18]: inactive | Potency [19]: inactive | Potency [20]: inactive

N=C(N)c1ccc(OCCCOc2ccc(C(=N)N)cc2)cc1
Potency [1]: inactive | Potency [2]: inactive | Potency [3]: inactive | max response [4]: 1.81% | Potency [5]: inactive | Potency [6]: inactive | Potency [7]: inactive | Potency [8]: inactive | Potency [9]: inactive | Potency [10]: inactive | Potency [11]: inactive | Potency [12]: inactive | Potency [13]: inactive | Potency [14]: inactive | Potency [15]: inactive | Potency [16]: inactive | Potency [17]: inactive | Potency [18]: inactive | Potency [19]: inactive | Potency [20]: inactive

NS(=O)(=O)c1cc(C(=O)NN2C[C@H]3[C@H]4CCC(C4)[C@H]3C2)ccc1Cl
Potency [1]: inactive | Potency [2]: inactive | Potency [3]: inactive | max response [4]: -21.1% | Potency [5]: inactive | Potency [6]: inactive | Potency [7]: inactive | Potency [8]: inactive | Potency [9]: inactive | Potency [10]: inactive | Potency [11]: inactive | Potency [12]: inactive | Potency [13]: inactive | Potency [14]: inactive | Potency [15]: inactive | Potency [16]: inactive | Potency [17]: inactive | Potency [18]: inactive | Potency [19]: inactive | Potency [20]: inactive

COc1ccc2c(c1)c(CC(=O)OCC(=O)O)c(C)n2C(=O)c1ccc(Cl)cc1
Potency [1]: inactive | Potency [2]: inactive | Potency [3]: inactive | max response [4]: 5.11% | Potency [5]: inactive | Potency [6]: inactive | Potency [7]: inactive | Potency [8]: inactive | Potency [9]: inactive | Potency [10]: inactive | Potency [11]: inactive | Potency [12]: inactive | Potency [13]: inactive | Potency [14]: inactive | Potency [16]: inactive | Potency [17]: inactive | Potency [18]: inactive | Potency [19]: inactive | Potency [20]: inactive

OCCCC1CCCCC1
Potency [1]: inactive | Potency [2]: inactive | Potency [3]: inactive | max response [4]: 11.3% | Potency [5]: inactive | Potency [6]: inactive | Potency [7]: inactive | Potency [8]: inactive | Potency [9]: inactive | Potency [10]: inactive | Potency [11]: inactive | Potency [12]: inactive | Potency [13]: inactive | Potency [14]: inactive | Potency [16]: inactive | Potency [17]: inactive | Potency [18]: inactive | Potency [19]: inactive | Potency [20]: inactive

NC(CSCC(=O)O)C(=O)O (stereo unspecified)
Potency [1]: inactive | Potency [2]: inactive | Potency [3]: inactive | max response [4]: 7.24% | Potency [5]: inactive | Potency [6]: inactive | Potency [7]: inactive | Potency [8]: inactive | Potency [9]: inactive | Potency [10]: inactive | Potency [11]: inactive | Potency [12]: inactive | Potency [13]: inactive | Potency [14]: inactive | Potency [15]: inactive | Potency [16]: inactive | Potency [17]: inactive | Potency [18]: inactive | Potency [19]: inactive | Potency [20]: inactive

OCCOc1ccc(OCCO)cc1
Potency [1]: inactive | Potency [2]: inactive | Potency [3]: inactive | max response [4]: 19.3% | Potency [5]: inactive | Potency [6]: inactive | Potency [7]: inactive | Potency [8]: inactive | Potency [9]: inactive | Potency [10]: inactive | Potency [11]: inactive | Potency [12]: inactive | Potency [13]: inactive | Potency [14]: inactive | Potency [16]: inactive | Potency [17]: inactive | Potency [18]: inactive | Potency [19]: inactive | Potency [20]: inactive
